Measurements published in PubChem BioAssay AID1159580 (chemical genetic matrix, 2015).
Values joined by “and” are separate entries in the source; they are usually repeats but may differ in a detail not shown here. Identical values can stand only once. In all, about 5,500 compounds went through this assay and about 2,000 (36%) were called active. Not shown: some 18% with an inconclusive outcome. No stated cut-off is given here; in the data, active means normalized growth mostly below about 0.91 (no sharp cut-off); inconclusive means no clear call, values can overlap the other calls; inactive means mostly above about 0.92. The list shows a part of the results.

Test: chemical genetic growth profiling, strain panel (AID 1159580);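 further: tested at 20 µM; growth read once vehicle control cultures reached saturation at 30 °C; 1 = growth at the plate median or of vehicle wells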
Details: S. cerevisiae deletion strains, growth OD

Measured: normalized growth

CCCCC1C(=O)N(c2ccccc2)N(c2ccccc2)C1=O
inactive: locus YAL013W, strain DEP1, stronger effect = lower value 0.971 and 0.998 | locus YAL021C, strain ccr4, stronger effect = lower value 0.999 | locus YAL026C, strain drs2, stronger effect = lower value 0.982 | locus YAL030W, strain snc1, stronger effect = lower value 0.987 | locus YAL040C, strain CLN3, stronger effect = lower value 0.963 | locus YBL061C, strain skt5, stronger effect = lower value 0.997 | locus YBR009C, strain hhf1, stronger effect = lower value 1.01 | locus YBR021W, strain FUR4, stronger effect = lower value 1.01 | locus YBR023C, strain chs3, stronger effect = lower value 0.998 | locus YBR171W, strain sec66, stronger effect = lower value 0.977 | locus YBR229C, strain ROT2, stronger effect = lower value 0.983 | locus YBR231C, strain swc5, stronger effect = lower value 1 | locus YBR279W, strain paf1, stronger effect = lower value 1.02 | locus YCL011C, strain gbp2, stronger effect = lower value 1 | locus YCL016C, strain dcc1, stronger effect = lower value 1 | locus YCL029C, strain bik1, stronger effect = lower value 1.01 | locus YCL061C, strain MRC1 (second series), stronger effect = lower value 0.998 | locus YCL061C, strain MRC1, stronger effect = lower value 0.983 | locus YCL069W, strain vba3, stronger effect = lower value 0.999 | locus YCR088W, strain abp1, stronger effect = lower value 0.985 | locus YDL005C, strain med2, stronger effect = lower value 1 | locus YDL035C, strain GPR1, stronger effect = lower value 0.989 | locus YDL040C, strain nat1, stronger effect = lower value 0.99 | locus YDL074C, strain BRE1, stronger effect = lower value 1.02 | locus YDL101C, strain DUN1, stronger effect = lower value 1.01 | locus YDL134C, strain PPH21, stronger effect = lower value 0.986 | locus YDL185W, strain tfp1, stronger effect = lower value 0.994 | locus YDL192W, strain arf1, stronger effect = lower value 0.988 | locus YDR001C, strain nth1, stronger effect = lower value 0.984 | locus YDR069C, strain doa4, stronger effect = lower value 0.982 | locus YDR101C, strain arx1, stronger effect = lower value 1.01 | locus YDR137W, strain rgp1, stronger effect = lower value 0.915 | locus YDR150W, strain NUM1, stronger effect = lower value 0.99 and 0.997 | locus YDR159W, strain sac3, stronger effect = lower value 0.972 | locus YDR162C, strain NBP2, stronger effect = lower value 0.976 | locus YDR195W, strain ref2 0.992 | locus YDR297W, strain sur2, stronger effect = lower value 0.989 | locus YDR318W, strain mcm21, stronger effect = lower value 1.01 | locus YDR334W, strain swr1, stronger effect = lower value 0.994 | locus YDR335W, strain msn5, stronger effect = lower value 0.997 | locus YDR363W, strain ESC2, stronger effect = lower value 1.03 | locus YDR388W, stronger effect = lower value 1 | locus YDR392W, strain spt3, stronger effect = lower value 0.969 | locus YDR502C, strain sam2, stronger effect = lower value 0.986 | locus YEL003W, strain gim4, stronger effect = lower value 1 | locus YEL037C, strain rad23, stronger effect = lower value 0.991 | locus YEL061C, strain CIN8 (second series), stronger effect = lower value 0.983 | locus YEL061C, strain CIN8, stronger effect = lower value 0.981 | locus YER002W, strain NOP16, stronger effect = lower value 0.974 | locus YER015W, strain faa2, stronger effect = lower value 0.998 | locus YER016W, strain bim1, stronger effect = lower value 0.99 | locus YER110C, stronger effect = lower value 0.993 | locus YER111C, strain swi4, stronger effect = lower value 0.979 | locus YER155C, strain BEM2 (second series), stronger effect = lower value 1.03 | locus YER155C, strain BEM2, stronger effect = lower value 1.01 | locus YER167W, strain BCK2, stronger effect = lower value 0.987 | locus YFR010W, strain ubp6, stronger effect = lower value 0.991 | locus YGL078C, strain dbp3, stronger effect = lower value 1.01 | locus YGL086W, strain mad1, stronger effect = lower value 0.963 | locus YGL167C, strain pmr1, stronger effect = lower value 0.977 | locus YGL173C, strain kem1, stronger effect = lower value 0.983 | locus YGL227W, strain vid30, stronger effect = lower value 1 | locus YGL240W, strain doc1, stronger effect = lower value 1.01 | locus YGL248W, strain PDE1, stronger effect = lower value 0.991 | locus YGL253W, strain hxk2, stronger effect = lower value 0.994 | locus YGR078C, strain PAC10, stronger effect = lower value 1.02 and 0.981 | locus YGR135W, strain pre9, stronger effect = lower value 0.994 | locus YGR229C, strain SMI1, stronger effect = lower value 0.983 and 1 | locus YGR252W, strain gcn5, stronger effect = lower value 0.922 | locus YHR013C, strain ard1, stronger effect = lower value 0.992 | locus YHR027C, strain rpn1, stronger effect = lower value 0.99 | locus YHR030C, strain SLT2, stronger effect = lower value 0.992 and 0.937 | locus YHR079C, strain IRE1 (second series), stronger effect = lower value 1 | locus YHR079C, strain IRE1, stronger effect = lower value 0.917 | locus YHR094C, strain hxt1, stronger effect = lower value 0.991 | locus YHR129C, strain ARP1, stronger effect = lower value 0.994 | locus YHR142W, strain chs7, stronger effect = lower value 1.03 | locus YHR200W, strain rpn10, stronger effect = lower value 1 | locus YIL066C, strain RNR3, stronger effect = lower value 0.991 | locus YIL073C, strain SPO22, stronger effect = lower value 1.01 | locus YIL125W, strain kgd1, stronger effect = lower value 0.98 | locus YIR030C, strain dcg1, stronger effect = lower value 0.993 | locus YJL092W, strain hpr5, stronger effect = lower value 0.985 | locus YJL095W, strain BCK1 (second series), stronger effect = lower value 0.996 | locus YJL095W, strain BCK1, stronger effect = lower value 1.03 and 0.938 | locus YJL115W, strain asf1, stronger effect = lower value 0.99 | locus YJL129C, strain trk1, stronger effect = lower value 0.999 | locus YJL134W, strain LCB3, stronger effect = lower value 0.977 | locus YJL154C, strain vps35, stronger effect = lower value 0.991 | locus YJL164C, strain tpk1, stronger effect = lower value 1.01 | locus YJL166W, strain qcr8, stronger effect = lower value 1.01 | locus YJL168C, strain set2, stronger effect = lower value 0.988 | locus YJL187C, strain SWE1 (second series), stronger effect = lower value 1.01 | locus YJL187C, strain SWE1, stronger effect = lower value 0.988 | locus YJR043C, strain POL32, stronger effect = lower value 1.04 | locus YJR066W, strain TOR1, stronger effect = lower value 0.915
